These entries were drawn from the full list.
aSyn 5UTR act = Activators via SNCA 5'UTR binding, MLPCN | activity score, % (tested at 7.5 µM), hits read low | alpha-synuclein 5'UTR reporter, activators screen | 7.1% of 300,000 active; in the data active = activity score below about -60%
Each line names hits and unclear results; the compound was inactive in the other large screens.

COc1ccc(C(=O)NNC(=O)c2cccc(F)c2)cc1	aSyn 5UTR act -82
c1ccc(-c2cn3nc(-c4ccccc4)sc3n2)cc1	none
Cc1ccccc1OCc1nc2c3cnn(C)c3ncn2n1	aSyn 5UTR act -151.6
CN(C)CCN(C(=O)/C=C/c1cccs1)c1nc2c(F)cc(F)cc2s1	none
C/C(=N\Nc1ccccn1)c1ccc2c(c1)OCO2	aSyn 5UTR act -159
CCc1ccc(N2CSC3=C(C#N)C(c4cccs4)CC(=O)N3C2)cc1 (stereo not drawn)	aSyn 5UTR act -94.2
CC(/C=N/NC(=O)CSc1ccccn1)=C\c1ccc(C(C)C)cc1	aSyn 5UTR act -253.6
Cc1ccc(C)c(NC(=O)c2cc3ccccc3o2)c1	aSyn 5UTR act -172
C/C(=N\NC(=O)c1csc(C)c1C)c1ccc(C)s1	aSyn 5UTR act -93
O=C(/C(=C/c1ccc(Cl)cc1)c1nc2ccccc2[nH]1)c1ccccc1	aSyn 5UTR act -217.2
Cc1cc(NC(=O)CSc2nc(-c3ccco3)cc(C(F)(F)F)n2)no1	none
COc1ccc(CSc2nnc(C)s2)cc1F	aSyn 5UTR act -127.4
O=C(Nc1ccncc1)c1cc2ccccc2cc1O	aSyn 5UTR act -79
Nc1nc2c(C(=O)N3CCOCC3)nnn2c2ccccc12	aSyn 5UTR act -65.8
COc1ccc(NCc2nc3ccccc3n2CCOc2ccccc2)cc1	aSyn 5UTR act -207
CC(=O)c1c(C)[nH]c(C(=O)Nc2ccc(C)cc2Br)c1C	aSyn 5UTR act -131
CCC(=O)Nc1ccc(C(=O)OCc2ccccc2Cl)cc1	aSyn 5UTR act -168
CCC(=O)c1ccc(OCc2ccccc2)c(OC)c1	aSyn 5UTR act -85.4
O=C(Nc1ccccc1)c1cc2ccc3ccccc3c2s1	aSyn 5UTR act -90
O=C(NCCc1ccccc1)C(=O)Nc1nccs1	aSyn 5UTR act -83.9
CN(C)c1ccc(/C=N/NC(=O)c2ccnn2C)cc1	aSyn 5UTR act -109.6
C=CCN(C(=O)CSC1=NC(=O)CN1C(C)=O)c1nc(C)c(-c2ccccc2)s1	aSyn 5UTR act -118.0
COc1cccc(Nc2nnc(SCc3nc4ccccc4s3)s2)c1	aSyn 5UTR act -207.9
CC(/C=N/Nc1nc(C)cc(C)n1)=C\c1ccc(C(C)C)cc1	aSyn 5UTR act -153
C=CCn1c(C)cc(C(=O)CSc2nc3ccccc3[nH]2)c1C	none
Cc1ccc(-c2csc(NC(=O)N3CCOCC3)n2)cc1	aSyn 5UTR act -103.5
COc1ccc(-c2nnc(-c3ccc(N)cc3)o2)cc1	aSyn 5UTR act -113
Cn1c(=N)n(CC(=O)c2ccc(Br)s2)c2ccccc21	aSyn 5UTR act -118.0
O=C(CCl)NN1C(=O)NC2(CCCCC2)C1=O	aSyn 5UTR act -76
Fc1ccccc1CSc1nnc(-c2cccs2)o1	aSyn 5UTR act -128
Cc1ccc(C(c2cc(Cl)c3cccnc3c2O)N2CCN(C)CC2)cc1 (stereo not drawn)	none
COc1ccc(-c2cc(-c3cc(C)ccc3O)[nH]n2)cc1	aSyn 5UTR act -248.7
Cc1nc2sc(-c3ccccc3)nn2c(=O)c1Br	aSyn 5UTR act -78
OCC1(Cc2ccccc2)CCN(Cc2cnc(-c3ccc(Cl)cc3)nc2)CC1	aSyn 5UTR act -73.9
Cc1[nH]n(-c2ccccc2)c(=O)c1N=Nc1ccc2c(c1)OCCO2	aSyn 5UTR act -220.3
CCOc1ccc2nc(N3CCCC(C(=O)NC4CCCC4)C3)sc2c1 (stereo not drawn)	aSyn 5UTR act -70
CCOc1ccc(N(CC(=O)Nc2ccc(C)c(C)c2)S(C)(=O)=O)cc1	aSyn 5UTR act -171
O=C(/C=C/c1cccs1)Nc1ccc([N+](=O)[O-])cc1	aSyn 5UTR act -146.6
O=C(Nc1cccc(OC(=O)c2ccc(Br)o2)c1)c1ccccc1	aSyn 5UTR act -66
Oc1ccc(Cl)cc1-c1cc(-c2ccccc2Cl)[nH]n1	aSyn 5UTR act -158.3
c1ccc(-c2cn3nc4c(nc3n2)CCCC4)cc1	none
O=C(NC(=S)Nc1cccc2[nH]ncc12)c1ccccc1	aSyn 5UTR act -176.2
CC(C)(CNC(=O)c1ccc(-c2ccccc2Cl)o1)N1CCOCC1	aSyn 5UTR act -124
Cc1ccc(NC(=O)CC2COc3ccccc3O2)cc1 (stereo not drawn)	aSyn 5UTR act -89
O=C(NC(=S)Nc1ccc(Cl)cn1)C12CC3CC(CC(C3)C1)C2	aSyn 5UTR act -162
Clc1cc2nc(-c3cccnc3Cl)[nH]c2cc1Cl	aSyn 5UTR act -228.9
Cc1ccc(C(=O)Nc2ncc(C)s2)o1	aSyn 5UTR act -119
Cc1c(C(=O)Nc2cccc(F)c2)cnn1-c1ccccc1	aSyn 5UTR act -212.3
c1ccc(OCCOc2ncnc3sccc23)cc1	aSyn 5UTR act -126
N#Cc1ccc(C(=O)Nc2nc3ccccc3[nH]2)cc1	aSyn 5UTR act -88.4
O=C(NC1CCCC1)C1CC(c2ccc(F)cc2)=NO1 (stereo not drawn)	aSyn 5UTR act -107.7
CC1(C)CC(=O)c2cc(N=C/C(C(=O)c3ccccc3)=C(\O)c3ccccc3)c(=O)oc2C1	aSyn 5UTR act -72
CC(=O)Oc1ccc(/C=N/NC(=S)Nc2ccccc2)cc1	aSyn 5UTR act -149
Cc1ccnc(NC(=O)c2ccc(Cl)c(S(=O)(=O)N3CCCC3)c2)c1	aSyn 5UTR act -132
O/C(=C\c1nc2ccccc2[nH]1)c1cccs1	aSyn 5UTR act -199.7
CN1CCN(C(=O)CCCN2C(=O)/C(=C/c3cccc(Br)c3)SC2=S)CC1	aSyn 5UTR act -218.5
Cn1c(-c2ccccc2)cnc1N	aSyn 5UTR act -121.9
Cc1cc2c3c(ccc(C)c3n1)N=CN2c1ccccc1	none
Nc1ccc(Oc2ccccc2-c2ccccc2)cc1	none
Cc1ccc2c(C)nc(Nc3nc(CSc4nc5ccccc5[nH]4)cc(=O)[nH]3)nc2c1	none
COC(=O)c1cnc(Oc2ccc(NC(=O)NC(=O)c3ccccc3Cl)cc2)cc1C(F)(F)F	aSyn 5UTR act -63
C=CCc1ccc(OCC(O)COCC)c(OC)c1 (stereo not drawn)	aSyn 5UTR act -76.3
c1ccc2cc(-c3cc4ccccn4c3)ccc2c1	aSyn 5UTR act -98.1
COC(=O)c1ccc(CC(=O)c2nc3ccccc3s2)cc1	aSyn 5UTR act -63.1
O=C(N/N=C/C(Br)=C\c1ccccc1)c1ccc2nc[nH]c2c1	aSyn 5UTR act -90
CC1CCCC(NC(=O)c2ccc3c(c2)OCO3)C1C (stereo not drawn)	aSyn 5UTR act -65
O=C(Nc1ccccc1)Nc1cccn(Cc2c(F)cccc2Cl)c1=O	aSyn 5UTR act -103
COc1ccc(Nc2ccc(OC)cc2)cc1	aSyn 5UTR act -104.6
COc1ccc(NC(=O)c2ccc(Br)o2)cc1	aSyn 5UTR act -159
COc1ccc(C(=O)CSc2nccn2C)c(OC)c1	aSyn 5UTR act -79.8
C(=N\Nc1nncc2ccccc12)/c1ccccc1	aSyn 5UTR act -75
Cc1ccc(OCCSc2nc(N)cc(N)n2)cc1	aSyn 5UTR act -120.1
Oc1cccc2c3c(oc12)CCCC3	none
CC(=O)Nc1ccc(SCCCC(=O)c2ccccc2)cc1	aSyn 5UTR act -161
COC(=O)c1sccc1NC(=O)c1ccc(C(C)C)cc1	aSyn 5UTR act -87
COc1cc(-c2ccccc2)nc(N)n1	aSyn 5UTR act -117.0
Cc1ccc(-n2ncc3c(N4CCN(c5ccccc5)CC4)ncnc32)c(C)c1	aSyn 5UTR act -62
Cc1ccn2cc(CSc3ccccc3N)nc2c1	aSyn 5UTR act -97
